A selection: hits, their analogues and other compounds. The true share with any hit is near 27%.
CYP2C9 inhib: inhibitors of human CYP2C9. P11712. inhibition, % at 5 µM. actives 20% (n = 96,000). CYP2C9 Supersomes, luciferin-H conversion, luminescence;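 active means blocking of liver enzyme CYP2C9 beyond about 50% at 5 µM, limit read from the data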
Cav32 inh: inhibitors of human Cav3.2 T-type calcium channel. O95180. Cav3.2-expressing cells, Fluo-4 calcium fluorescence FDSS; stronger effect = lower value. B-score at 10 µM. actives 4% (n = 100,000);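 active means single-dose well whose peak fluorescence ratio is a statistical outlier from its plate by either plate-standardised score or position-corrected B-score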
CYP2C19 act: increases human CYP2C19 enzyme activity; recombinant CYP2C19, luciferin-H EGE luminescence; stronger effect = higher value; 0 = fully inhibited enzyme, 1 = untreated enzyme; P33261; 96,000 tested, under 10 active; activation factor at 5 µM;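 active means activation factor of at least 2 at 5 µM in the primary screen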;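 further: 0 = wells with 2.5 mM tranylcypromine and 1 = vehicle-only wells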
Target sequence (P33261 whole entry, looked up): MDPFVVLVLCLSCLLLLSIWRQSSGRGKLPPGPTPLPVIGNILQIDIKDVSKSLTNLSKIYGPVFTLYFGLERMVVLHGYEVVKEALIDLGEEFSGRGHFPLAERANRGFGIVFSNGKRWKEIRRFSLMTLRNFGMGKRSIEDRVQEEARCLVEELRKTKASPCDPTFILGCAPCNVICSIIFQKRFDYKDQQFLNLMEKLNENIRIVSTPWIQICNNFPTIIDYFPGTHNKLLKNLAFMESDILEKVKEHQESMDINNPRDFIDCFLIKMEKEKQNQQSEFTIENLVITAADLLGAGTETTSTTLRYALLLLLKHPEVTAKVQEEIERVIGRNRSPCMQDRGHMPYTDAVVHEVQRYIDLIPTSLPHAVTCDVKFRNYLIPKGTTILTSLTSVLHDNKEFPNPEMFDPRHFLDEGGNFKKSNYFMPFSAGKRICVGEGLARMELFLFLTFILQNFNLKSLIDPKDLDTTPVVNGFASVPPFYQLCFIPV
CYP2C9 act: increases human cytochrome P450 2C9 activity | recombinant CYP2C9, luciferin-H conversion, luminescence; stronger effect = higher value; factor 1 = untreated enzyme, 0 = blocked | activation factor at 5 µM | actives 1.4% (n = 96,000) | AID 1024;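 active means activation factor of 2 or more for CYP2C9 at a 5 µM dose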;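 further: 0 = sulfaphenazole-blocked wells and 1 = vehicle-only wells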
CYP2C19 inh: blocks human cytochrome P450 2C19; P33261; CYP2C19 Supersomes, luciferin-H EGE luminescence, 30 min; inhibition, % at 5 µM; actives 21% (n = 96,000);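 active means CYP2C19 inhibition above a set limit at 5 µM in the primary screen, cut at about 50% in these data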;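 further: plate controls were negative control wells for no effect and 2.5 mM tranylcypromine positive control for full effect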
The depositor's hits bear a star; / = no result shown.

SMILES	CYP2C9 inhib	Cav32 inh	CYP2C19 act	CYP2C9 act	CYP2C19 inh
O=C1C(=O)N(Cc2cccnc2)C(c2ccccn2)/C1=C(/O)c1ccc(Br)cc1 (stereo not drawn)	86*	-1.5	1	0.1	-1
O=C(CSc1nnc(-c2ccncc2)n1Cc1ccco1)Nc1nccs1	/	-0.076	/	/	/
C=CCn1c(SCC(=O)Nc2sc(C)c(C)c2C(=O)OCC)nnc1-c1sc(N)nc1C	62*	1.6	0.4	0.4	60*
CC1C/C(=N\NC(=S)NCc2ccccc2)CC(C)(C)C1 (stereo not drawn)	-8	-4.4*	0.7	1.1	26
CS(=O)(=O)N(CC(=O)NC1CCCCC1)Cc1ccc(Cl)cc1	-17	0.025	0.8	1.2	23
CC(C)(C)C(=O)NC1(C(F)(F)F)C(=O)Nc2c1c(=O)[nH]c(=O)n2Cc1ccco1 (stereo not drawn)	-2	/	1.1	1	-8
COc1ccccc1/C=C/C(=O)NC(=S)N(C)C1CCCCC1	-164	/	0.9	2.6*	14
Cc1ccc(Cl)cc1N1CCN(S(=O)(=O)c2ccc3c(c2)oc(=O)n3C)CC1	97*	-2.1	0.9	0	12
CC(=O)N/C(=C\c1ccccc1Cl)C(=O)O	/	-0.12	/	/	/
CN(C)S(=O)(=O)c1ccc(NC(=O)CN2CCN(C(c3ccccc3)c3ccccc3)CC2)cc1	3	-0.65	1	1	-4
COc1ccc(NC(=O)Cn2c(=O)n(CC(=O)NCc3ccco3)c(=O)c3ccccc32)cc1OC	7	0.073	1.2	0.9	-16
CCOC(=O)N1CCN(c2cc(=O)n(Cc3ccc(F)cc3)c(=O)[nH]2)CC1	/	0.42	/	/	/
CCO[C@@H]1OC(C(=O)NCc2nc3ccccc3[nH]2)=C[C@H](c2coc3ccccc3c2=O)[C@H]1CCCO	/	0.36	/	/	/
COCCNc1oc(-c2ccc(C)cc2)nc1C#N	86*	/	0.1	0.1	86*
Cn1cccc1Cc1nnc(SCC(=O)NCc2ccco2)n1CCc1ccccc1	44	0.25	0.4	0.6	58*
CCC(C)n1cnc2c(=O)oc3ccccc3c21 (stereo not drawn)	16	0.33	0.7	0.8	32
Cc1ccc([N+](=O)[O-])cc1N/C=C1\CCc2ccccc2C1=O	0	-0.72	1.1	1	-9
CCCC(=O)Nc1ccccc1NC(=O)CN(C)S(=O)(=O)c1ccccc1	58*	0.31	0.9	0.4	10
OC1O[C@H](c2ccc3c(c2)OCO3)[C@H]2CO[C@H](c3ccc4c(c3)OCO4)[C@@H]12 (stereo partly drawn)	/	0.0053	/	/	/
Cc1nnc(SCC(=O)NCc2ccco2)n1-c1ccc(F)cc1	/	0.39	/	/	/
CCOC(=O)c1cc(CC)sc1NC(=O)C(c1ccccc1)c1ccccc1	40	-1.7	0.9	0.6	6
CC1CCCC(NC(=O)COC(=O)Cc2ccsc2)C1C (stereo not drawn)	-48	0.21	0.4	1.5	64*
CCOC(=O)c1c(C)n(C)c2ccc(OCC(O)CN3CCC(C)CC3)cc12 (stereo not drawn)	-5	-5.3*	1	1.1	-2
COc1ccc(S(=O)(=O)N2CCC(C(=O)NCc3ccccn3)CC2)cc1C	-130	-0.37	0.8	2.3*	24
COC(=O)NNC(=O)c1ccccc1C	-5	-0.57	1.1	1	-13
SMILES	CYP2C9 inhib	Cav32 inh	CYP2C19 act	CYP2C9 act	CYP2C19 inh
C/C=C/CSc1nc2c(c(=O)[nH]c(=O)n2C)n1Cc1ccc(C)cc1	-3	-0.26	1.1	1	-14
O=C(COC(=O)Cc1ccsc1)NC1CCCCCC1	-11	0.47	0.3	1.1	74*
Cc1oc(-c2ccccc2Cl)nc1Cn1cccc1C1=NC(c2ccccc2)CO1 (stereo not drawn)	75*	-6.7*	0.6	0.3	43
c1ccc(-n2ncc3c(N4CCN(CCOc5cccc6ccccc56)CC4)ncnc32)cc1	76*	-1.4	0.5	0.2	48
CC(O)c1cc2c(cc1NC(=O)c1cnn3c1NC(c1ccco1)CC3C(F)(F)F)OCO2 (stereo not drawn)	14	/	1	0.9	3
Cc1ccc(-c2cc(C(=O)Nc3cc(C)on3)c3ccccc3n2)c(C)c1	77*	0.034	0.7	0.2	34
CN(C)Cc1ccc(-c2nc3cccc4c3n2CCNC4=O)cc1	/	0.65	/	/	/
COCc1cc(C)nc(N2CCN(c3ccccc3)CC2)c1C#N	-139	-4.5*	0.3	2.4*	69*
O=C(Nc1ccc(Br)cc1)N1CCCCCCC1	-4	-0.27	0.1	1	93*
CCOC(=O)CNC(=O)Nc1ccccc1C(=O)OC	-1	0.37	0.8	1	23
CC(Oc1ccc(Cl)cc1Cl)C(=O)NCCCN(C)C (stereo not drawn)	-4	1.3	0.9	1	8
CC(C)CNC1=CC(=O)CC(c2ccco2)C1 (stereo not drawn)	22	1.1	0.4	0.8	55*
O=C1CC(c2ccc(S(=O)(=O)Nc3cc(C(F)(F)F)cc(C(F)(F)F)c3)cc2)CN1 (stereo not drawn)	79*	-1.4	0.6	0.2	38
Cc1ccc(C)c2[nH]c(=O)c(CN(Cc3ccco3)C(=O)Nc3ccccc3)cc12	40	-6*	0.7	0.6	26
COc1ccc(-c2nnc3ccc(SC)nn23)cc1	15	-0.29	1	0.9	2
Cc1ccccc1C(=O)c1cccn1CC(=O)NCCN1CCN(c2cccc(C)c2C)CC1	46	-2	0.2	0.5	83*
Cc1oc(-c2ccc(Cl)cc2)nc1CN1CCCC(C(=O)NCc2cccnc2)C1 (stereo not drawn)	19	1.6	0.6	0.8	37
CCCc1cc2c(cc1NC(=O)c1ccc(Br)cc1)OCO2	11	-0.33	0.1	0.9	87*
Cc1[nH]c2ccccc2c1NC(=O)CN1CCN(c2cccc(C(F)(F)F)c2)CC1	-13	-8.2*	1.1	1.1	-13
CCCCOC(=O)Nc1cc(C(=O)OC)ccc1C(=O)OC	23	-2	0.8	0.8	15
CCCN(CCC)CCCNS(=O)(=O)c1ccc2c(c1)oc(=O)n2C	-17	/	1.1	1.2	-12
CCn1c(SCC(=O)C(C)(C)C)nnc1-c1cccnc1	-13	1.8	1.2	1.1	-16
O=C(Nc1cccc(-c2nnc(-c3ccccc3)o2)c1)c1ccc(Br)o1	69*	-0.95	0.7	0.3	33
O=c1c2ccccc2sn1-c1ccc(S(=O)(=O)N2CCCCC2)cc1	/	0.18	/	/	/
Cc1nc2c(-c3ccc(F)cc3)c(C)nn2c(C)c1CCC(=O)N1CCOCC1	38	0.96	0.5	0.6	51*
SMILES	CYP2C9 inhib	Cav32 inh	CYP2C19 act	CYP2C9 act	CYP2C19 inh
CCOC(=O)Nc1ccc2c(CN3CCN(S(=O)(=O)c4ccccc4)CC3)cc(=O)oc2c1	/	-0.41	/	/	/
COC(=O)c1ccc(CSc2nnc3sc4ccccc4n23)o1	-32	1.4	0.5	1.3	47
COc1ccccc1CNC(=O)C(CCSC)NS(=O)(=O)c1ccc2c(c1)oc(=O)n2C (stereo not drawn)	4	/	0.1	1	91*
CCOC(=O)C1CCCN(c2c(C(=O)c3ccccc3)cnc3ccc(OC)cc23)C1 (stereo not drawn)	/	-6.8*	/	/	/
CCOC(=O)c1c(NC(=O)c2ccn(CC)n2)sc2c1CCCC2	68*	-2.4	0.5	0.3	55*
CS(=O)(=O)N(CC(=O)NCCSc1ccccc1)c1ccc2c(c1)OCO2	64*	0.0034	0.2	0.4	76*
Cc1ccc(S(=O)(=O)Nc2cc(-c3nn(C)c(=O)c4ccccc34)ccc2N2CCOCC2)cc1	94*	-1.8	0.1	0.1	93*
CN(C)CCNC(=O)CN1C(=O)COc2ccc(C(C)(C)C)cc21	-2	0.033	1.1	1	-7

Screens deposited in PubChem by several laboratories.
